# Measurements taken from PubChem BioAssay (NCATS).
# Values joined by “and” are separate entries in the source; they are usually repeats but may differ in a detail not shown here. Equal values may be shown once. Records with an inconclusive call do not appear. Values without a mark were called inactive. Active and inactive are the calls of the source. Calls follow the shape of the dose curve; as a rule, active = well fitted curve in the direction sought with a large enough effect; inconclusive = small, poorly fitted or top-dose-only effect, or another doubt; inactive = no such curve, though single readings can be large; an effect the other way counts as inactive or inconclusive.
# Assays:
# PA-1 = assay: Primary qHTS to identify gynecologic anti-cancer compounds using libraries of approved drugs and bioactive compounds (AID 1345084); conditions: Gynecologic cancer cell panel viability, ATPlite luminescence, 48 h; series mostly up to 57.5 µM; also: nearly all actives have a fitted effect of over 55% in size
# In short: (§1)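 In this quantitative HTS, cell killing is estimated from loss of ATP-dependent luciferase light. Cells see five compound concentrations over a 48 h exposure.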
# SKOV3 = assay: as above; conditions: Gynecologic cancer cell panel viability, ATPlite luminescence, 48 h; series mostly up to 57.5 µM
# In short: as §1
# Tov-21-G = assay: as above; conditions: Gynecologic cancer cell panel viability, ATPlite luminescence, 48 h; series mostly up to 57.5 µM
# In short: as §1
# Tov112D = assay: as above; conditions: Gynecologic cancer cell panel viability, ATPlite luminescence, 48 h; series mostly up to 57.5 µM
# In short: as §1
# [1] = qHTS assay to identify inhibitors of the type 1 interferon - major histocompatibility complex class I in skeletal muscle: Counter screen cell viability and HiBit confirmation (AID 1347412); conditions: iHSKM muscle cells + IFN-b, HiBiT or CellTiter-Glo, 24 h; for activity change, negative = inhibition: at 45.9 µM (top of the series); as to all read-outs here: nearly all actives have a fitted effect of over 60% in size
# In short: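 After 24 h with human IFN-beta (4 ng/ml) and compound titrations (top 46 uM final, 1:3, 12 points), HLA-B HiBit myoblasts were lysed for either Nano-Glo HiBiT luminescence or CellTiter Glo viability on paired plates.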
# % is scaled to controls: 0 for no effect and ±100 for the full control effect; potency is read from the fitted curve at half-maximal effect.
structure (smiles),measurement,setting,value
CC1=C2C(O)C(=O)OC(c3ccoc3)C2(C)CCC1O (stereo not given),Potency,PA-1,inactive
same,Potency,SKOV3,inactive
same,Potency,Tov-21-G,inactive
same,Potency,Tov112D,inactive
CC1CCC2(CO)C(C(=O)O)=CCCC2C1(C)CCc1ccoc1 (stereo not given),Potency,PA-1,inactive
same,Potency,SKOV3,inactive
same,Potency,Tov-21-G,inactive
same,Potency,Tov112D,inactive
CCC(C)C(=O)OC1CC(O)C23C4OCC5(C(O)CC2C1(C)C(O)O4)C3C(=O)C(O)C1(C)C(O)(c2ccoc2)CC2OC251 (stereo not given),Potency,PA-1,3.16 µM (active)
same,Potency,SKOV3,3.16 µM (active)
same,Potency,Tov112D,3.55 µM (active)
O=[N+]([O-])c1cccc2[nH]c(CNc3nc(N4CCOCC4)nc4c3ncn4-c3ccsc3)nc12,Potency,PA-1,0.891 µM (active)
same,Potency,SKOV3,0.794 µM (active)
same,Potency,Tov112D,0.447 µM (active)
C[C@@H]1C(=O)OC[C@H]2C(C(=O)O)=C[C@@H]3CC(C)(C)C[C@]312,Potency,PA-1,inactive
same,Potency,SKOV3,inactive
same,Potency,Tov112D,inactive
C=C1CN(Cc2ccc(C(=O)Nc3ccccc3N)cc2)C(=O)c2ccccc21,Potency,PA-1,2.24 µM (active)
same,Potency,SKOV3,1.41 µM (active)
same,Potency,Tov112D,3.98 µM (active)
CCN1CCN(Cc2ccc(NC(=O)c3ccc(C)c(/C=C/c4cnc5[nH]ccc5c4OC)c3)cc2C(F)(F)F)CC1,Potency,PA-1,5.62 µM (active)
same,Potency,SKOV3,8.91 µM (active)
same,Potency,Tov-21-G,2.51 µM (active)
same,Potency,[1]; HiBiT,6.25 µM (active)
same,Potency,[1]; Viability,14 µM (active)
CCCCc1nc2cc(/C=C/C(=O)NO)ccc2n1CCN(CC)CC,Potency,PA-1,0.631 µM (active)
same,Potency,SKOV3,3.98 µM (active)
same,Potency,Tov-21-G,7.94 µM (active)
same,Potency,Tov112D,3.16 µM (active)
same,Potency,[1]; HiBiT,1.11 µM (active)
same,"activity change, negative = inhibition",[1]; Viability,3.05%
CC[C@H]1OC(=O)[C@](C)(F)C(=O)[C@H](C)[C@@H](O[C@@H]2O[C@H](C)C[C@H](N(C)C)[C@H]2O)[C@](C)(OC)C[C@@H](C)C(=O)[C@@H](C)[C@H]2N(CCCCn3cc(-c4cccc(N)c4)nn3)C(=O)O[C@]12C,Potency,PA-1,inactive
same,Potency,SKOV3,inactive
same,Potency,Tov112D,inactive
COc1cc2ncnc(Nc3ccc(O)cc3)c2cc1OC,Potency,PA-1,inactive
same,Potency,SKOV3,inactive
same,Potency,Tov112D,inactive
Cc1ccc(-c2ccc3c(ccc4sc5c(c43)NC[C@@H](C)NC5=O)n2)cn1,Potency,PA-1,inactive
same,Potency,SKOV3,inactive
same,Potency,Tov-21-G,inactive
same,Potency,Tov112D,inactive
same,"activity change, negative = inhibition",[1]; HiBiT,-1.05%
same,"activity change, negative = inhibition",[1]; Viability,10.5%
Cc1nc([C@](C)(O)CO)sc1-c1cnc(N)c(O[C@H](C)c2cc(F)ccc2-n2nccn2)c1,Potency,PA-1,11.2 µM (active)
same,Potency,SKOV3,inactive
same,Potency,Tov112D,inactive
CC(C)c1cc(CNc2nc(Nc3cc(C4CC4)[nH]n3)cc(N3CCN(C)CC3)n2)on1,Potency,PA-1,0.398 µM (active)
same,Potency,SKOV3,1 µM (active)
same,Potency,Tov112D,5.01 µM (active)
same,Potency,[1]; HiBiT,1.98 µM (active)
same,"activity change, negative = inhibition",[1]; Viability,6.65%
O=C(N/N=C/c1ccc(O)c(O)c1)c1cc2ccccc2cc1O,Potency,PA-1,inactive
same,Potency,SKOV3,inactive
same,Potency,Tov112D,inactive
CCCCNc1ncc2c(-c3ccc(CN4CCN(C)CC4)cc3)cn(C3CCC(O)CC3)c2n1 (stereo not given),Potency,PA-1,6.31 µM (active)
same,Potency,SKOV3,3.55 µM (active)
same,Potency,Tov-21-G,7.94 µM (active)
same,Potency,[1]; HiBiT,3.94 µM (active) and 14 µM (active)
same,Potency,[1]; Viability,7.01 µM (active)
COc1cc2c(NC3CCN(CC4CCCCC4)CC3)nc(N3CCCN(C(C)C)CC3)nc2cc1OCCCN1CCCCC1,Potency,PA-1,5.62 µM (active)
same,Potency,SKOV3,3.98 µM (active)
same,Potency,Tov-21-G,20 µM (active)
same,Potency,Tov112D,7.94 µM (active)
same,Potency,[1]; Viability,24.9 µM (active)
CC(C)Oc1ccc(C(=O)NC(CNC(=O)CN(C)C)Cc2ccc(-c3cn4cccc(C(C)O)c4n3)cc2)cc1Cl (stereo not given),Potency,PA-1,0.316 µM (active)
same,Potency,SKOV3,inactive
same,Potency,Tov112D,0.316 µM (active)
COc1cc(C2c3cc4c(c(O)c3CC(CO)C2C(=O)O)OCO4)cc(OC)c1O (stereo not given),Potency,PA-1,2 µM (active)
same,Potency,SKOV3,11.2 µM (active)
same,Potency,Tov112D,4.47 µM (active)
O=C(/C=C/c1cccc(S(=O)(=O)Nc2ccccc2)c1)NO,Potency,PA-1,1.26 µM (active)
same,Potency,SKOV3,11.2 µM (active)
same,Potency,Tov112D,3.98 µM (active)
same,Potency,[1]; HiBiT,3.13 µM (active)
same,"activity change, negative = inhibition",[1]; Viability,-9.07%
CNC(=O)c1ccccc1Nc1cc(Nc2ccc(N3CCOCC3)cc2OC)ncc1C(F)(F)F,Potency,PA-1,15.8 µM (active)
same,Potency,SKOV3,inactive
same,Potency,Tov112D,inactive
Cc1cnc(NC(=O)Nc2cc(Br)c(C)cc2OCC2CNCCO2)cn1 (stereo not given),Potency,PA-1,inactive
same,Potency,SKOV3,10 µM (active)
same,Potency,Tov112D,inactive
C/C1=C\CCC(C)CCO[C@@H]2O[C@H](CO[C@@H]3OC[C@H](O)[C@H](O)[C@H]3OC1=O)[C@@H](O)[C@H](O)[C@H]2O (stereo not given in full),Potency,PA-1,inactive
same,Potency,SKOV3,inactive
same,Potency,Tov-21-G,inactive
same,Potency,Tov112D,inactive
Cc1cc(OCc2nnc(SC3CCCC3)n2-c2cccnc2)ccc1-c1ccc(S(C)(=O)=O)cc1,Potency,PA-1,12.6 µM (active)
same,Potency,SKOV3,0.794 µM (active)
same,Potency,Tov-21-G,28.2 µM (active)
same,Potency,Tov112D,31.6 µM (active)
same,"activity change, negative = inhibition",[1]; Viability,-25.3%
